Screening data: PubChem BioAssay, University of Kansas High Throughput Screening Laboratory
mHTT-CaM PPI inh: disrupts binding of mutant huntingtin to calmodulin; AID 1671202; P42858; actives 3.6% (n = 190,000); inhibition, % at 15 µM; AlphaScreen His-mHTT/GST-CaM binding, luminescence;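 also: 0% = both proteins with DMSO and 100% = one protein alone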
Pf apPOL inh: Pf-apPOL DNA polymerase inhibition; Recombinant Pf-apPOL, molecular beacon fluorescence, 1.5 h; AID 1794808; actives 0.25% (n = 210,000); inhibition, % at 10 µM
Starred values were filed as active, the others as inactive. Shown are actives, neighbours in structure and some others; about 3.6% of the full set was active somewhere. Rule as the data show it: active = inhibition above about 50%; inactive = the rest.

Screening COc1ccc(/C=C2/SC(=Nc3ccccc3Cl)NC2=O)c(OC)c1 returned mHTT-CaM PPI inh 46 and Pf apPOL inh 0.
CCN(CC)c1ccc(Nc2nc(-c3ccc(Cl)c(Cl)c3)cs2)cc1 was read as mHTT-CaM PPI inh 97* and Pf apPOL inh 0.
`CC1=NN(c2ccc(C)c(Cl)c2)C(=O)C1` gave mHTT-CaM PPI inh 91* and Pf apPOL inh -2.
For O=C(c1cccc(Cl)c1)N1CCC(=O)N([C@H](COCc2ccccc2)Cc2ccccc2)CC1 the results were mHTT-CaM PPI inh 66* and Pf apPOL inh -4.
For CCCN1C(=O)Cc2cc(C(=O)N3CCN(c4cccc(C)c4C)CC3)ccc21 the results were mHTT-CaM PPI inh 55* and Pf apPOL inh -2.
Screening Cc1cccc(NC(=O)CCS(=O)(=O)c2cccs2)c1C returned mHTT-CaM PPI inh -3 and Pf apPOL inh -3.
`CC(=NNc1nnc(-c2ccccc2)c(-c2ccccc2)c1-c1ccccc1)c1ccccc1` gave Pf apPOL inh 9.
For CC1CCN(c2ccc(-c3noc(CCC(=O)NCCc4ccccc4)n3)cc2)CC1 the results were mHTT-CaM PPI inh -1 and Pf apPOL inh -6.
For Cc1n[nH]c(=O)nc1N1CCN(Cc2ccccc2)CC1 the results were mHTT-CaM PPI inh -5 and Pf apPOL inh -2.
Screening COc1ccc(-c2ccc(C)cc2)cc1[C@H]1[C@H]2C=CC[C@@H](C)[C@@H]2C(=O)N1Cc1ccccc1 returned mHTT-CaM PPI inh -2 and Pf apPOL inh -4.
`O=[N+]([O-])c1cccc(C2C=C(c3ccc(Br)cc3)Nc3ncnn32)c1` (stereo unspecified) gave mHTT-CaM PPI inh 12 and Pf apPOL inh -5.
For O=C(NC1CCCCC1)C1CC(=O)N(c2ccc3c(c2)CCN3C(=O)C2CCC2)C1 (stereo unspecified) the results were mHTT-CaM PPI inh 3 and Pf apPOL inh -2.
Screening CC(=O)CSCC(=O)Nc1ccc(F)cc1F returned Pf apPOL inh 1.
Cc1ccc(Nc2nc(O)c(C3=c4cc(Br)ccc4=NC3=O)s2)cc1C was read as mHTT-CaM PPI inh 10 and Pf apPOL inh 0.
COc1ccc(-c2c3c(=O)n(C)c(=O)n(C)c3cn2C)cc1 was read as mHTT-CaM PPI inh 3 and Pf apPOL inh 90*.
CCCNc1nc(C(Cl)(Cl)Cl)nc2ccccc12 was read as mHTT-CaM PPI inh -74 and Pf apPOL inh -7.
For O=C(COc1ccccc1)Nc1nnc(CSc2ccccc2)o1 the results were mHTT-CaM PPI inh 0 and Pf apPOL inh -11.
Screening CN(c1cccc(F)c1)c1cc2c(c3c1ccn3C)C1CCC2O1 (stereo unspecified) returned mHTT-CaM PPI inh 93* and Pf apPOL inh -5.
Cc1noc(-c2cccnc2)c1C(=O)NCc1cc(F)cc(F)c1 was read as mHTT-CaM PPI inh -8 and Pf apPOL inh -1.
C[C@@]12CCC=C[C@H]1[C@H](c1ccc3ccccc3c1Br)N(Cc1ccccc1)C2=O was read as mHTT-CaM PPI inh 94* and Pf apPOL inh 3.
Screening COc1ccc(C(C)NC(=O)c2cc3c(s2)CCN(C(=O)c2ccc(C)cc2)C3)cc1 (stereo unspecified) returned mHTT-CaM PPI inh 9 and Pf apPOL inh -6.
COCCCN1COc2ccc3c(c2C1)OC(=Cc1cc(OC)c(OC)c(OC)c1)C3=O was read as mHTT-CaM PPI inh 29 and Pf apPOL inh -28.
Screening O=C(CSCc1ccc([N+](=O)[O-])cc1)Nc1ccccc1C(=O)NC1CCCCC1 returned mHTT-CaM PPI inh 13 and Pf apPOL inh 1.
Cc1cccc(CN2CCCn3nc(C(=O)Nc4ccc(F)cc4C)cc3C2=O)c1 was read as mHTT-CaM PPI inh 6 and Pf apPOL inh 74*.
For COc1ccc([C@H]2C[C@H](O)[C@@H](n3cc(COC(=O)c4ccccc4)nn3)CN2Cc2cccs2)cc1 the results were mHTT-CaM PPI inh 90* and Pf apPOL inh 2.
Nc1cc(C(=O)c2ccc(O)c(N)c2)ccc1O was read as mHTT-CaM PPI inh 17 and Pf apPOL inh -8.
For Cc1ncc(CO)c2cc(C(N)=O)c(=Nc3ccc(C#N)cc3)oc12 the results were mHTT-CaM PPI inh 9 and Pf apPOL inh 1.
`CCc1ccc(-c2csc(Nc3cc(OC)c(Cl)cc3OC)n2)cc1` gave mHTT-CaM PPI inh 12 and Pf apPOL inh 3.
`OCC[n+]1c(-c2ccc(Br)cc2)csc1Nc1ccccc1` gave mHTT-CaM PPI inh 88* and Pf apPOL inh -12.
`Cn1nc(COCc2ccccc2)c2c1CCN(C(=O)Cc1cccc(F)c1)C2` gave mHTT-CaM PPI inh 56* and Pf apPOL inh -2.
Screening COc1ccc(CNc2ccccc2F)cc1OCc1ccccc1 returned mHTT-CaM PPI inh -46 and Pf apPOL inh 3.
`CCOc1ccc(C(=O)Nc2cc(F)c3[nH]c(=O)ccc3c2)cc1` gave mHTT-CaM PPI inh -14 and Pf apPOL inh 0.
For Cc1cccc(COC[C@H](Cc2ccccc2)N2CCN(C(=O)c3ccc(C(F)(F)F)cc3)CCC2=O)c1 the results were mHTT-CaM PPI inh 99* and Pf apPOL inh -5.
For CSc1ccc(N2CC(c3nnc(NC(=O)c4cccc(Cl)c4)o3)CC2=O)cc1 (stereo unspecified) the results were mHTT-CaM PPI inh 53* and Pf apPOL inh -1.
For COc1ccccc1OCCN1C(=O)Cc2c(C)ncnc21 the results were mHTT-CaM PPI inh 12 and Pf apPOL inh -3.
COC(=O)C(C#N)=C(C#N)c1ccc(Br)o1 was read as Pf apPOL inh 76*.
`CCCCCCN1C[C@H](O)[C@@H](n2cc(-c3ccc(F)cc3)nn2)C[C@@H]1c1ccccc1` gave mHTT-CaM PPI inh 4 and Pf apPOL inh -4.
Screening Cc1cccc(-n2cc(C3CCN(S(=O)(=O)c4cccs4)CC3)cn2)c1 returned mHTT-CaM PPI inh -21 and Pf apPOL inh -9.
Screening Oc1ccc(-c2[nH]ncc2-c2ccc(F)cc2)c(O)c1 returned mHTT-CaM PPI inh 31 and Pf apPOL inh 17.
For Cc1cc(C)cc(N=Cc2[nH]c3ccc(Br)c(Cl)c3c2O)c1 the results were mHTT-CaM PPI inh 4 and Pf apPOL inh -3.
`O=C(NCc1ccc(F)cc1)N1CCCCC1c1nncn1CC1CC1` (stereo unspecified) gave mHTT-CaM PPI inh -1 and Pf apPOL inh -3.
